# From PubChem BioAssay
# The list is not random: actives were taken first. Their share in the collection is about 11%.
# AmpC inh detg = inhibitors of E. coli AmpC beta-lactamase with detergent | AmpC hydrolysis of nitrocefin, absorbance 480 nm, 0.01% Triton | P00811 | AID 485294 | 370,000 compounds, 0.041% hits | Potency, µM (doses to about 114 µM), actives largely listed as inhibitors; note: nearly all actives have a fitted effect of over 25% in size
# Target sequence (P00811 whole entry, looked up): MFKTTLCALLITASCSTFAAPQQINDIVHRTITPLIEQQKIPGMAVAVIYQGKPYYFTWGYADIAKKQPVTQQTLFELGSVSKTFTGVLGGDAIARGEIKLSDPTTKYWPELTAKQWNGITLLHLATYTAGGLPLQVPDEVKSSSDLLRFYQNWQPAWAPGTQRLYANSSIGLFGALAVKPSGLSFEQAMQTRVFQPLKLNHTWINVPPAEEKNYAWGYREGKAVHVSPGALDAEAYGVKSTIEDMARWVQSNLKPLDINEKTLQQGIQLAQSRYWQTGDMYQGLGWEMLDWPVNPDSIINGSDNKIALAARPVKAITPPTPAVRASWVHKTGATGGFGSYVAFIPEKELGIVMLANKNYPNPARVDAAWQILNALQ
#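 AmpC (5.3 nM in the dispensed reagent) in 20 mM phosphate pH 7.0 with 0.01% (detergent screen) or 0.0001% Triton X-100 was preincubated with compounds for 15 min at room temperature. Nitrocefin was then added from an 800 uM solution, and hydrolysis was followed at 480 nm.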
# AMA1 RON2 block = AMA1-RON2 (P. falciparum) interaction inhibition; AlphaScreen AMA1-biotinylated RON2 peptide binding; Potency, µM (highest dose often 58.2 µM), most hits filed as inhibitors; 360,000 compounds, 0.2% hits; note: nearly all actives have a fitted effect of over 45% in size
#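 AMA1 (3D7) with his tag at 25 nM final met compounds first, then biotinylated RON2 peptide at 25 nM; detection used donor plus acceptor beads, 10 µg/mL apiece, read by AlphaScreen after 30 min at room temperature.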
# Pf growth 48h = inhibits P. falciparum growth in the first generation, 48 h; 310,000 compounds, 5.9% hits; Potency, µM (top dose mostly 28.7 µM), hits mostly inhibitors; P. falciparum luciferase growth in erythrocytes, 48 h; AID 504832
#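 Erythrocytes infected with P. falciparum carrying an integrated firefly luciferase reporter (2% hematocrit, 0.1% parasitemia final) were exposed to compounds in RPMI 1640 with 0.5% Albumax at 37 C, 5% CO2. Growth inhibition was scored as reduced luminescence.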
# HCV inh = blocks hepatitis C virus; Huh7.5.1 HCVcc-Cre infection, luciferase reporter, 44 h; Potency, µM (series often up to 41.8 µM), usual class: inhibitors; 340,000 compounds, 3.4% hits
#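 Antiviral activity was scored by luciferase reporter output from cells infected with HCVcc-Cre (~0.5 moi) in presence of compound, 44 h infection period, cells seeded 1,000/well 4 h prior.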
# AmpC no deterg = blocks E. coli AmpC beta-lactamase in detergent-free assay | P00811 | AmpC nitrocefin hydrolysis, absorbance 480 nm, 0.0001% Triton | Potency, µM (doses to about 57.1 µM), most hits filed as inhibitors | 330,000 compounds, 0.52% hits | AID 485341; note: nearly all actives have a fitted effect of over 20% in size
#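 20 mM phosphate pH 7.0 + 0.01% (detergent screen) or 0.0001% Triton X-100; 5.3 nM AmpC reagent; cpd preinc 15 min RT; nitrocefin (800 uM stock) to start; A480 q20 s × 4 min; Activity was normalised to no-enzyme and no-compound control wells.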
# Pf growth 96h = inhibits malaria parasite growth, 96 h; P. falciparum luciferase reporter growth, 96 h; AID 504834; 320,000 compounds, 6.9% hits; Potency, µM (titrated, usually from 28.7 µM), most hits filed as inhibitors
#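 Luminescence readout: decreased luciferase signal marks inhibited growth of reporter-expressing P. falciparum in infected red cells (2% hematocrit, 0.05% parasitemia final), exposed to compound two generations (96 h, 37 C, 5% CO2).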
# Hits are given with their value; i = inactive; ? = inconclusive; nt = no result shown; [ ] = remark or other dose. Calls come from the whole dose curve; as a rule, active = well fitted curve in the direction sought with a large enough effect; inconclusive = small, poorly fitted or top-dose-only effect, or another doubt; inactive = no such curve, though single readings can be large; an effect the other way counts as inactive or inconclusive.
SMILES,AmpC inh detg,AMA1 RON2 block,Pf growth 48h,HCV inh,AmpC no deterg,Pf growth 96h
Cn1c(=O)[nH]c2cc(-c3noc(-c4ccc(C#N)cc4)n3)ccc21,i,nt,nt,nt,nt,nt
CC1C(=O)Nc2ccc(S(=O)(=O)NCc3ccc(N(C)C)cc3)cc2NC1=O (stereo not drawn),i,nt,nt,nt,nt,nt
CC(=O)N1N=C(c2ccco2)CC1c1ccc(Br)cc1 (stereo not drawn),?,i,i,i,i,10µM
COc1ccccc1N1CCN(C(=O)c2c(C)oc3ncn(C)c(=O)c23)CC1,i,nt,nt,nt,nt,nt
CC(C)(C)C1CCc2c(sc(NC(=O)CCC(=O)O)c2C(=O)Nc2ccccc2C(F)(F)F)C1 (stereo not drawn),i,nt,nt,nt,nt,nt
CCN(CC)CCN(C(=O)c1ccco1)c1nc2ccc(Br)cc2s1,i,nt,nt,nt,nt,nt
CC(=NCCCn1ccnc1)c1c(O)n(C)c(=O)n(C)c1=O,i,i,i,i,i,10µM
COc1ccc(OC)c(NC(=O)COCc2cc(-c3ccc(F)cc3)on2)c1,i,nt,nt,nt,nt,nt
Cc1ccc(C)c(Nc2nc3c(S(=O)(=O)c4ccccc4)nnn3c3ccccc23)c1,i,i,?,?,i,?
COc1ccc(S(=O)(=O)N2CCc3ccccc32)cc1C(=O)NCc1ccco1,i,i,13.1µM,i,i,?
CC1CCCN(S(=O)(=O)c2cc(C(=O)NCCc3ccc(S(N)(=O)=O)cc3)ccc2Cl)C1 (stereo not drawn),nt,i,nt,7.9µM,nt,nt
CCc1ccccc1NS(=O)(=O)c1ccc2c(c1)CC(=O)N2,i,nt,nt,nt,nt,nt
CN1CCN(S(=O)(=O)c2ccc(NC(=O)c3cccs3)cc2)CC1,i,i,i,i,nt,i
COc1ccc(-c2ocnc2C(=O)Nc2ccc(N3CCOCC3)cc2N2CCOCC2)cc1OC,i,?,8.28µM,?,i,i
COc1ccc(-c2c(C#Cc3ccsc3)c3cc(-c4cccc5[nH]ccc45)ccc3n2C)cc1,i,i,1.3µM,?,i,2.3µM
Cc1ccc(-n2nc3c(N4CCC(C(=O)NCc5ccccc5C)CC4)nnc(C)c3c2C)cc1,i,i,?,6.3µM,i,?
COc1ccc(NC(=O)/C(Cl)=C(/Cl)S(=O)(=O)Cc2ccccc2)cn1,i,i,nt,3.55µM,i,i
COc1cc(C(=O)N2CCN(S(=O)(=O)c3cccs3)CC2)cc(OC)c1C,i,i,?,i,i,?
CCOc1ccc(N2C(=O)Cc3ccccc3C2=O)cc1,i,i,i,i,i,i
CCCCCCN1CC(O)=C(c2ccccc2)C1=N,i,i,i,i,i,nt
CCOC(=O)C1=C(C)Nc2ccccc2N=C1NC(=O)C(c1ccccc1)c1ccccc1,i,i,?,i,28µM,?
Cc1cccc(-c2nc(Cn3c(SCc4cc(C)ccc4C)nc4ccncc43)c(C)o2)c1,i,nt,nt,nt,nt,nt
COCCCN(C(=O)C(C)Oc1ccc(Br)cc1)c1c(N)n(Cc2ccccc2)c(=O)[nH]c1=O (stereo not drawn),?,i,13µM,?,i,?
N=C(N)Sc1nc(N2CCCCC2)nc(N2CCCCC2)n1,i,i,i,i,i,i
C=CCn1c(O)c(N=NC(=S)Nc2cccc(OC)c2)c2ccccc21,i,i,3.7µM,?,i,?
SMILES,AmpC inh detg,AMA1 RON2 block,Pf growth 48h,HCV inh,AmpC no deterg,Pf growth 96h
Cc1cc2c(cc1S(=O)(=O)N1CCCC1)n(C)c(=O)c(=O)n2C,i,i,i,i,i,13µM
Cc1ccc2nc(N3CCN(c4ccccc4F)CC3)c3nnnn3c2c1,i,nt,nt,nt,nt,nt
CCOC(=O)c1cccc(-[n+]2c(-c3ccccc3)cc(-c3ccccc3)cc2-c2ccccc2)c1,?,i,1.85µM,?,i,0.586µM
CCOC(=O)c1ccc(NC(=S)Nc2cccc(C)n2)cc1,i,i,i,i,i,?
CCOc1ccc(N(CC(=O)Nc2ccc(F)c(F)c2)S(=O)(=O)c2c(C)noc2C)cc1,i,i,i,i,i,i
CCCCN(C(=O)Cc1ccc(S(=O)(=O)N2CCOCC2)s1)c1ccccc1,?,i,?,i,i,12µM
C=C1CC(C)OC(c2ccccc2OCC(O)CN2CCCCC2)C1 (stereo not drawn),i,i,14.7µM,i,i,i
CCNc1nc(NCC)nc(N/N=C/c2ccc(N(C)C)cc2)n1,i,i,13.1µM,i,i,?
